Reference: the supplement of paper PMC10849652
About 8,800 targets were measured; listed, in parts, are those with a hit and a random draw of the rest. About 0.5% of all pairs of compound and target were hits.

Key:
Assay in all cases: log2 fold change, soluble protein after heating vs DMSO (PISA); higher = thermal stabilisation; K562 lysate, 10 uM; active = over 0.2 and 3.5 SD of the protein, either way, in both replicates (recomputed)
lapatinib = compound: CS(=O)(=O)CCNCc1ccc(-c2ccc3ncnc(Nc4ccc(OCc5cccc(F)c5)c(Cl)c4)c3c2)o1 [lapatinib]
Summary of the method: (§1)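 Soluble protein was defined as the supernatant remaining after 21,000xg for 90 min, following pooling of heated aliquots and adjustment to 0.5% NP-40 at 4°C. Before that, crude K562 extract at 1 mg/mL protein in PBS pH 7.4 with 1 mM MgCl2 was treated with 10 μM compound for 30 min and heated for 3 min across 48°C-58°C. Quantification used TMTpro 16plex LC-MS/MS with channel sums equalised, and values are log-two fold changes in thermal stability relative to solvent controls from duplicates.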

pictilisib = compound: CS(=O)(=O)N1CCN(Cc2cc3nc(-c4cccc5[nH]ncc45)nc(N4CCOCC4)c3s2)CC1 [pictilisib]
Summary of the method: as §1

crizotinib = compound: C[C@@H](Oc1cc(-c2cnn(C3CCNCC3)c2)cnc1N)c1c(Cl)ccc(F)c1Cl [crizotinib]
Summary of the method: as §1

[1] = compound: C[C@H](C1=CC=C(C=C1)C(=O)NC2=C3C=CNC3=NC=C2)N
Summary of the method: as §1

duvelisib = compound: C[C@H](Nc1ncnc2nc[nH]c12)c1cc2cccc(Cl)c2c(=O)n1-c1ccccc1 [duvelisib]
Summary of the method: as §1

gandotinib = compound: Cc1cc(Nc2cc(CN3CCOCC3)c3nc(C)c(Cc4ccc(Cl)cc4F)n3n2)n[nH]1 [gandotinib]
Summary of the method: as §1

doramapimod = compound: Cc1ccc(-n2nc(C(C)(C)C)cc2NC(=O)Nc2ccc(OCCN3CCOCC3)c3ccccc23)cc1 [doramapimod]
Summary of the method: as §1

bafetinib = compound: Cc1ccc(NC(=O)c2ccc(CN3CC[C@H](N(C)C)C3)c(C(F)(F)F)c2)cc1Nc1nccc(-c2cncnc2)n1 [bafetinib]
Summary of the method: as §1

[2] = compound: Cc1cccc(CC(=O)N2CCc3c2ccc(-c2cn(C)c4ncnc(N)c24)c3F)n1
Summary of the method: as §1

nilotinib = compound: Cc1cn(-c2cc(NC(=O)c3ccc(C)c(Nc4nccc(-c5cccnc5)n4)c3)cc(C(F)(F)F)c2)cn1 [nilotinib]
Summary of the method: as §1

[3] = compound: Cc1nc(Nc2n[nH]c3c2CN(C(=O)N[C@H](CN(C)C)c2ccccc2)C3(C)C)c2sccc2n1
Summary of the method: as §1

dasatinib = compound: Cc1nc(Nc2ncc(C(=O)Nc3c(C)cccc3Cl)s2)cc(N2CCN(CCO)CC2)n1 [dasatinib]
Summary of the method: as §1

[4] = compound: Cc1ncc(-c2ccnc(Nc3ccc(S(C)(=O)=O)cc3)n2)n1C(C)C
Summary of the method: as §1

[5] = compound: Cn1cc(-c2ccc3c(c2)CCN3C(=O)Cc2cccc(C(F)(F)F)c2)c2c(N)ncnc21
Summary of the method: as §1

quisinostat = compound: Cn1cc(CNCC2CCN(c3ncc(C(=O)NO)cn3)CC2)c2ccccc21 [quisinostat]
Summary of the method: as §1

tipifarnib = compound: Cn1cncc1[C@@](N)(c1ccc(Cl)cc1)c1ccc2c(c1)c(-c1cccc(Cl)c1)cc(=O)n2C [tipifarnib]
Summary of the method: as §1

[6] = compound: NC(=O)Nc1cc(-c2cccc(F)c2)sc1C(=O)N[C@H]1CCCNC1
Summary of the method: as §1

[7] = compound: NC(=O)c1cnc(N[C@@H]2CCCC[C@@H]2N)nc1Nc1cccc(-n2nccn2)c1
Summary of the method: as §1

[8] = compound: NC1(c2ccc(-c3nc4ccn5c(=O)[nH]nc5c4cc3-c3ccccc3)cc2)CCC1
Summary of the method: as §1

tozasertib = compound: Cc1cc(Nc2cc(N3CCN(C)CC3)nc(Sc3ccc(NC(=O)C4CC4)cc3)n2)n[nH]1 [tozasertib]
Summary of the method: as §1

Measured: log2 fold change

RNF149 (UniProt Q8NC42)
Chain of UniProt Q8NC42 (Q8NC42 whole entry, looked up): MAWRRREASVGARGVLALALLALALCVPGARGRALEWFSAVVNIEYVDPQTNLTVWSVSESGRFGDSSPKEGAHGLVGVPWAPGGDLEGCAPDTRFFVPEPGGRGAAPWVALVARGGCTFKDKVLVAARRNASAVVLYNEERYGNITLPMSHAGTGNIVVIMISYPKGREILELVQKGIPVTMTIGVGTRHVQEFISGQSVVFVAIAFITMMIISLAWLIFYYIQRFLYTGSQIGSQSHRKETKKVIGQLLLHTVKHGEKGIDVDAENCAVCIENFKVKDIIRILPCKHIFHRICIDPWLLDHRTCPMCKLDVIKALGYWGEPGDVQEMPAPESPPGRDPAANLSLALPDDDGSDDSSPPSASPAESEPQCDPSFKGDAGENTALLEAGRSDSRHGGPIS
inactive: lapatinib 0.073 | pictilisib -0.025 | crizotinib -0.006 | [1] -0.039 | duvelisib -0.025 | gandotinib -0.026 | doramapimod -0.099 | bafetinib -0.105 | [2] -0.013 | nilotinib 0.083 | [3] 0.129 | dasatinib -0.019 | [4] 0.099 | [5] 0.003 | quisinostat -0.019 | tipifarnib 0.087 | [6] 0.038 | [7] 0.156 | [8] -0.019

RNF113A (UniProt O15541)
Chain of UniProt O15541 (O15541 whole entry, looked up): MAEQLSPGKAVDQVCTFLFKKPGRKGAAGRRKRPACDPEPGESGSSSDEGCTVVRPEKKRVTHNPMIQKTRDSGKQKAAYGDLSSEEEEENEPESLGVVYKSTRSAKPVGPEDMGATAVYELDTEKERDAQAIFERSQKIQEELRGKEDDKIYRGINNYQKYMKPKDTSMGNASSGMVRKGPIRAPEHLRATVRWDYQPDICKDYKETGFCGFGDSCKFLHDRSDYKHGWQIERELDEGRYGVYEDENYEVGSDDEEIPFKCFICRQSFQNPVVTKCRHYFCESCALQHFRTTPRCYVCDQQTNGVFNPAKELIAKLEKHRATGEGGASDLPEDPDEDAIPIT
inactive: lapatinib 0.012 | pictilisib 0.021 | crizotinib 0.024 | [1] -0.072 | duvelisib -0.009 | gandotinib 0.068 | tozasertib 0.002 | doramapimod 0.016 | bafetinib 0 | [2] 0.034 | nilotinib 0.003 | [3] -0.004 | dasatinib -0.015 | [4] 0.007 | [5] 0.04 | quisinostat 0.063 | tipifarnib -0.019 | [6] -0.068 | [7] -0.005 | [8] -0.002

RETSAT (UniProt Q6NUM9)
Chain of UniProt Q6NUM9 (Q6NUM9 whole entry, looked up): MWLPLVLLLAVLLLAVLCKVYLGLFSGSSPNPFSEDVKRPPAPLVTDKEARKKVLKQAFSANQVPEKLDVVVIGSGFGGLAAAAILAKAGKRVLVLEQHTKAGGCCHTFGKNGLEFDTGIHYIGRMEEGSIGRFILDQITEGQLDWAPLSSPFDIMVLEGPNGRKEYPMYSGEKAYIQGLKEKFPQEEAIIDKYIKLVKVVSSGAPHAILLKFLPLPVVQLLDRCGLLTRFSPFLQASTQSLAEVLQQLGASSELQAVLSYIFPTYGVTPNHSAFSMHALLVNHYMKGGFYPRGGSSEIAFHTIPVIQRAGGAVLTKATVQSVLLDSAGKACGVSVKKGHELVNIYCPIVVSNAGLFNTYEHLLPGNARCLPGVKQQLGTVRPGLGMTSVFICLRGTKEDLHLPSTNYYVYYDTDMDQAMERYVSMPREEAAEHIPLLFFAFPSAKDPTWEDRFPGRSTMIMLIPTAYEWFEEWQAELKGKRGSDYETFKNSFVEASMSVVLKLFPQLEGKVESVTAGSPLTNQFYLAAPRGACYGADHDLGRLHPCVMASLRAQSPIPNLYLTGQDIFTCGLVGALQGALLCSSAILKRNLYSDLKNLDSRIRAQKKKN
active: quisinostat -0.485
inactive: lapatinib 0.056 | pictilisib -0.048 | crizotinib -0.329 | [1] -0.159 | duvelisib 0.039 | gandotinib 0.167 | tozasertib -0.024 | doramapimod 0.006 | bafetinib -0.097 | [2] 0.391 | dasatinib -0.1 | [5] -0.058 | [6] 0.152 | [7] -0.005 | [8] -0.051

RAI14 isoform 2 (UniProt Q9P0K7)
Chain of UniProt Q9P0K7 (Q9P0K7 whole entry, looked up): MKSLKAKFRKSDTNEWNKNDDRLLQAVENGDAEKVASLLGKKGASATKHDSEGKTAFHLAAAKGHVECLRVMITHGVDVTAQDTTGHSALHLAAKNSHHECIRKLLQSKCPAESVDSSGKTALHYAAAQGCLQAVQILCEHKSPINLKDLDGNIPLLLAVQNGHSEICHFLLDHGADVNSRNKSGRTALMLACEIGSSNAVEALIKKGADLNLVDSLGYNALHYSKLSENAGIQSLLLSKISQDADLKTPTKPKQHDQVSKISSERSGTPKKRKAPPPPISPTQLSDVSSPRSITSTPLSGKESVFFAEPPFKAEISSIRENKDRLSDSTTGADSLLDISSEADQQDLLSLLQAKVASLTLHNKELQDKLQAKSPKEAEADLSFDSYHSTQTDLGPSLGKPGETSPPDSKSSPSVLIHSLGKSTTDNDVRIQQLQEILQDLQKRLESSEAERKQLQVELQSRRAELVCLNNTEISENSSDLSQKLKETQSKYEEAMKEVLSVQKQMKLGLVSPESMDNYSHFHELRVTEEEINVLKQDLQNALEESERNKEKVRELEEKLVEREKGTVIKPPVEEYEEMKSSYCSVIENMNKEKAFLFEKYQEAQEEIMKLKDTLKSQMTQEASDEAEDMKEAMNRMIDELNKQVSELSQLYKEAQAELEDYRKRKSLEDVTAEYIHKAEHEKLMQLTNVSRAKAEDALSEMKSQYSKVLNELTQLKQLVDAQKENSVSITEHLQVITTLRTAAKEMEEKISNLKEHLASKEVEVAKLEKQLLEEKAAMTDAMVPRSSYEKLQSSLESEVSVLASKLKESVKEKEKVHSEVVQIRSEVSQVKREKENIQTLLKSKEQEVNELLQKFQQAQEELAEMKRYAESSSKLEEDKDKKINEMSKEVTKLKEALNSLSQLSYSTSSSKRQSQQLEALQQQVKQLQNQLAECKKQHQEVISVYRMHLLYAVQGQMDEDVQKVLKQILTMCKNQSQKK
inactive: lapatinib -0.026 | pictilisib -0.007 | crizotinib -0.014 | [1] 0 | duvelisib -0.025 | gandotinib -0.051 | tozasertib 0.009 | doramapimod 0 | bafetinib -0.029 | [2] 0.002 | nilotinib -0.004 | [3] -0.006 | dasatinib -0.003 | [4] -0.05 | [5] 0.013 | quisinostat -0.023 | tipifarnib -0.036 | [6] -0.02 | [7] 0.012 | [8] -0.013

RNF213, A0A0A0MTC1
inactive: lapatinib -0.012 | pictilisib -0.014 | crizotinib -0.064 | [1] -0.043 | duvelisib 0.008 | gandotinib -0.123 | tozasertib 0.043 | doramapimod 0.033 | bafetinib -0.066 | [2] 0.052 | nilotinib 0.015 | [3] -0.016 | dasatinib -0.027 | [4] -0.019 | [5] 0.035 | quisinostat -0.033 | tipifarnib 0.001 | [6] 0.071 | [7] 0.015 | [8] -0.016

RHAG (UniProt Q02094)
Chain of UniProt Q02094 (Q02094 whole entry, looked up): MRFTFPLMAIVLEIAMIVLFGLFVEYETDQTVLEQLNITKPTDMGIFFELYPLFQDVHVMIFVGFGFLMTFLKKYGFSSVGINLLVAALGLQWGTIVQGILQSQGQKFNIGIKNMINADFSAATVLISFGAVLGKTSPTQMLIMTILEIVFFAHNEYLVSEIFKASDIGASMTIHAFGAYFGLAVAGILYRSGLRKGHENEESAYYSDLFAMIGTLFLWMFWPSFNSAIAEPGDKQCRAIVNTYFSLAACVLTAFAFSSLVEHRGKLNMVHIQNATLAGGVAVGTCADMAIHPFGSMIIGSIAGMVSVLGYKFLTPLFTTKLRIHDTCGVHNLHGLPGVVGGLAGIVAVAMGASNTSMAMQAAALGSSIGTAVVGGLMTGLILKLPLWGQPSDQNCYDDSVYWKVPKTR
active: [1] -0.381
inactive: lapatinib -0.046 | pictilisib -0.002 | crizotinib -0.038 | duvelisib 0.113 | gandotinib 0.07 | tozasertib 0.05 | doramapimod 0.032 | bafetinib 0.004 | [2] 0.184 | nilotinib 0.041 | [3] -0.013 | dasatinib -0.029 | [4] -0.016 | [5] -0.06 | quisinostat -0.142 | tipifarnib 0.011 | [6] 0.011 | [7] -0.024 | [8] -0.002

RPL27 (UniProt P61353)
inactive: lapatinib -0.04 | pictilisib 0.008 | crizotinib 0.013 | duvelisib 0.012 | gandotinib -0.098 | tozasertib 0.01 | doramapimod -0.034 | bafetinib -0.033 | [2] -0.118 | nilotinib 0.022 | [3] -0.029 | dasatinib -0.049 | [4] 0.01 | [5] 0 | quisinostat 0.054 | tipifarnib -0.01 | [6] -0.017 | [7] -0.023 | [8] 0.012
active: [1] 0.411

RAE1 (UniProt P78406)
Chain of UniProt P78406 (P78406 whole entry, looked up): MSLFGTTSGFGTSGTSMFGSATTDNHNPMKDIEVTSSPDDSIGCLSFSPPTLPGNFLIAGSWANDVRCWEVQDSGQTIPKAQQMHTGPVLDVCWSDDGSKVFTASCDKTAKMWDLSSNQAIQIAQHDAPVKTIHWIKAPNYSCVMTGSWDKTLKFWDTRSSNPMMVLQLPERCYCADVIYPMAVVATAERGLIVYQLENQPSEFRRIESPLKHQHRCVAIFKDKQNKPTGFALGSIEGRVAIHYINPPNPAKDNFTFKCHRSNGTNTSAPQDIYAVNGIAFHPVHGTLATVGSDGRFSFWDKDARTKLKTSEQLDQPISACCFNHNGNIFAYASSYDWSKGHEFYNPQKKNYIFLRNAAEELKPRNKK
inactive: lapatinib 0.055 | pictilisib 0.003 | crizotinib 0.05 | [1] -0.158 | duvelisib -0.063 | gandotinib 0.031 | tozasertib -0.071 | doramapimod -0.032 | bafetinib 0.235 | [2] 0.111 | nilotinib -0.093 | [3] 0.042 | dasatinib 0.002 | [4] 0.012 | [5] 0.033 | quisinostat 0.038 | tipifarnib -0.053 | [6] 0.026 | [7] 0.024 | [8] 0.015

RELN (UniProt P78509)
inactive: lapatinib 0.047 | pictilisib 0.047 | crizotinib -0.022 | [1] -0.104 | duvelisib 0.002 | gandotinib 0.057 | tozasertib -0.002 | doramapimod -0.044 | bafetinib -0.042 | [2] 0.08 | nilotinib -0.086 | [3] -0.039 | dasatinib -0.005 | [4] -0.047 | [5] 0.002 | quisinostat -0.005 | tipifarnib -0.032 | [6] 0.042 | [7] -0.101 | [8] 0.013
